# aSyn 5UTR inh: 5' untranslated region of α-synuclein, MLPCN primary screen; alpha-synuclein 5'UTR reporter, inhibitor activity; hit rate 0.82% among 300,000; inhibition, % (tested at 7.5 µM); AID 1813; in the data active = inhibition above about 60%; inconclusive = no clear call, values can overlap the other calls;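 note: H4 neuroglioblastoma cells stably carrying SNCA 5'UTR luciferase fusion; 0% = DMSO wells and 100% = positive control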
# CSC inhib: blocks cancer stem cells | cancer stem cell-like cells viability, luminescence | inhibition, % at 7.5 µM | hit rate 1.1% among 300,000; in the data active = inhibition above about 75%; inconclusive = no clear call, values can overlap the other calls; tested in HMLE shEcad cells
# Mdm2 MdmX PPI: inhibitors of human Mdm2/MdmX interaction | SaOS-2 split-luciferase Mdm2/MdmX complementation, luminescence | hit rate 3% among 330,000 | AID 485346 | O15151+Q00987 | inhibition, % at 8 µM;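 active = inhibition of at least 50% at 8 µM in the primary screen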
# Bfl-1 A1 inh: inhibitors of the anti-apoptotic protein A1, read as caspase activation. hit rate 0.066% among 330,000. caspase activation, % (no concentration beside the values). MEF A1-2A-BIM cells, Caspase-Glo 3/7 luminescence, 3 h; percent of clofoctol response, vehicle zero;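 active = over half of replicate activation scores above 10%, or exactly half above 10 with the replicate mean above 10; inconclusive = replicate mean below 10 yet half the replicates above 10; inactive = over half of replicates below 10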
# Beta cell apopt: blocks beta cell apoptosis | protection from apoptosis, % (no concentration beside the values) | INS-1E cytokine-induced death, ATP luminescence, 48 h; percent of positive-control rescue, neutral wells zero | hit rate 0.8% among 300,000 | AID 435005;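 active = Every replicate reaches about 75%, or at least half do and their mean reaches it too, limit read from the data; inconclusive = At least half of replicates reach the limit but their mean does not; inactive = Under half of replicates reach the limit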;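 note: 0% = cytokine-treated negative control wells and 100% = positive control rescue; higher means more ATP so stronger rescue from cytokine killing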
# Mdm2 MdmX conf: confirmation of human Mdm2/MdmX interaction inhibitors | shares compounds with Mdm2 MdmX PPI | Mdm2-MdmX binding, luminescent assay | inhibition, % at 8 µM | hit rate 55% among 10,000; in the data active = inhibition above about 40%
# FLuc counter: inhibits full-length luciferase, flagging false Mdm2/MdmX hits | SaOS-2 full-length luciferase counterscreen, luminescence | hit rate 77% among 6,200 | shares compounds with Mdm2 MdmX PPI | inhibition, % at 8 µM | AID 504607;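 active = mean inhibition at 8 µM reaching about 37%, which flags the compound as non-specific, limit read from the data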;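 note: p53-null SaOS-2 cells with luciferase driven by a doxycycline-inducible promoter; compound on cells about two nights before reading with doxycycline added after day one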
# Active calls of the source: *; ? = inconclusive; · = no result given. Sampled rows, rich in hits. Any-hit rate of the full collection: about 4.1%.
SMILES,aSyn 5UTR inh,CSC inhib,Mdm2 MdmX PPI,Bfl-1 A1 inh,Beta cell apopt,Mdm2 MdmX conf,FLuc counter
Nc1ncc(Br)cc1S(=O)(=O)Nc1cc(C(F)(F)F)cc(C(F)(F)F)c1,-27,-6,79*,0,15,38,56*
CC1Cc2cc(S(=O)(=O)N3CCC(C(=O)NCc4ccco4)CC3)ccc2N1C(=O)C1CCC1 (stereo not drawn),16,-10,24,0,2,·,·
Cc1ccc(Nc2nc(-c3c(C)nc4ncccn34)cs2)cc1,84*,62,74*,1,9,84*,73*
COc1ccc(-c2n(Cc3ccccc3)c3ccccc3[n+]2Cc2ccccc2)cc1,55,25,89*,1,113*,89*,21
COc1ccc2c(CC(=O)Nc3nc(C)cs3)coc2c1,-26,7,-38,0,-4,·,·
COc1ccc(C2CC(c3ccc(C(F)(F)F)cc3)=NN2c2ccc(S(N)(=O)=O)cc2)cc1 (stereo not drawn),·,·,93*,·,·,-7,·
O=S(=O)(NCc1ccccc1)c1ccc(Cl)cc1,14,·,21,1,-1,·,·
CCN(c1ccccc1)S(=O)(=O)c1ccc(Cl)c(NC(=O)CSc2ncn[nH]2)c1,10,-7,36,-1,-6,·,·
Cc1cc(C)nc(NC(=O)c2c(-c3c(Cl)cccc3Cl)noc2C)n1,12,·,-3,0,-3,·,·
Cc1cc(C(=O)CN2C(=O)C(=O)N(Cc3ccccc3)C2=O)c(C)n1-c1ccccc1F,12,60,52*,0,4,51*,51*
O=C(O)c1ccc(NC2=C(Cl)C(=O)c3ccccc3C2=O)cc1,0,102*,100*,-5,14,91*,53*
O=C(c1ccc(CS(=O)c2ccccc2Cl)o1)N1CCN(c2ccccn2)CC1 (stereo not drawn),-4,-25,63*,0,-3,56*,45*
Fc1ccc(-[n+]2nc(Nc3ccccc3)sc2-c2c(Cl)cccc2Cl)cc1,-15,42,67*,0,2,24,48*
Cc1ccc(S(=O)(=O)N2CCC(C(=O)NNC(=O)c3ccccc3O)CC2)cc1C,7,-4,53*,3,-1,50*,46*
N#Cc1ccsc1NC(=O)C1CCN(C(=O)c2ccc(Cl)cc2)CC1,35,-15,2,0,0,·,·
Cc1c(C(=O)OCC2CCCO2)[nH]c2c1C(=O)CC(c1ccco1)C2 (stereo not drawn),-46,3,38,0,3,·,·
CC(C)c1ccc(NC2CCCN(C(=O)c3cccs3)C2)cc1 (stereo not drawn),-15,21,1,0,0,·,·
CCOc1ccccc1NC(=S)N1CCN(c2cccc(OC)c2)CC1,-3,6,6,1,0,·,·
COc1ccc(NS(=O)(=O)c2cccc(NC(=O)c3ccc(S(=O)(=O)N4CCCCCC4)cc3)c2)cc1,9,·,53*,-1,100*,33,·
O=C(Nc1cccc(O)c1)c1cc2nc(-c3ccccc3)cc(-c3ccccc3)n2n1,0,-3,18,1,10,·,·
COc1ccc(-c2nn(-c3ccccc3)cc2C(=O)NC2CCCCC2C)cc1 (stereo not drawn),-8,-10,74*,0,41,29,·
COc1cc(Cl)c(NC2=CC(=O)C(=O)c3ccccc32)c(OC)c1,·,110*,53*,0,105*,59*,50*
Cc1cc(OCC(=O)Nc2ccc(CN3CCOCC3)cc2)c2c(C)cc(=O)oc2c1,-15,-2,33,0,13,·,·
Cc1ccc(C)c(N2CCN(C(=O)C3CCCN(c4ncnc5c4nc4n5CCCCC4)C3)CC2)c1 (stereo not drawn),16,-9,35,-2,13,·,·
CCc1ccc(/C=C/C(=O)c2cc(Br)ccc(=O)c2O)cc1,72*,9,52*,0,0,39,40*
SMILES,aSyn 5UTR inh,CSC inhib,Mdm2 MdmX PPI,Bfl-1 A1 inh,Beta cell apopt,Mdm2 MdmX conf,FLuc counter
Cc1ccccc1Nc1nc(NCc2ccco2)c2ccccc2n1,-30,22,47,-7,37,·,·
O=C1C=C(c2ccccc2)C(=O)N1Nc1ccccc1,-14,52,22,0,·,·,·
COC(=O)c1cncc(C)c1,3,-9,19,0,0,·,·
COc1cc(C(=O)OCC(=O)NC(=O)C2CCCCC2)ccc1OC(F)F,-14,4,-3,-1,-5,·,·
O=C(NC(=S)NNC(=O)c1ccccc1[N+](=O)[O-])c1ccc(Br)cc1,-14,8,12,-1,-3,·,·
Cc1cc(C)nc(NC(=O)/C=C/c2ccccc2Cl)n1,-161,·,-11,-5,8,·,·
CCOC(=O)N1CCN(C(=O)CCN2C(=O)/C(=C\c3cccc(OC)c3)SC2=S)CC1,-9,·,60*,0,-26,38,46*
O[C@@H](c1cc(C(F)(F)F)nc2c(C(F)(F)F)cccc12)[C@H]1CCCCN1,5,37,99*,2,-14,78*,47*
N#CC1=C(N)Oc2cc(N)ccc2C1c1ccccc1Cl (stereo not drawn),-5,-3,39,0,2,·,·
Cc1cc(/C=C2\Cc3ccccc3C2=O)c(C)n1-c1ccccc1,?,14,80*,-6,2,64*,73*
CCc1ccc2c(Cl)c(C(=O)N/N=C/c3c[nH]c4ccccc34)sc2c1,12,62,46,0,·,·,·
CCOc1ccccc1NC(=O)COC(=O)c1cnc(C)cn1,·,·,-2,·,·,·,·
CC(=O)NC(Cc1ccc(C)cc1)C(=O)NC1CCN(S(=O)(=O)c2ccccc2)CC1 (stereo not drawn),8,-7,0,0,-5,·,·
O=[N+]([O-])c1ccc(O)c(/C=N/Nc2nc3ccccc3[nH]2)c1,47,102*,89*,-2,99*,52*,48*
Cc1ccccc1-c1nc(C#N)c(N2CCCCC2)o1,-8,-6,-15,0,0,·,·
COc1ccc(C(=O)Nc2ccc(C(=O)Nc3cccc(C)c3)cc2)cc1,-1,-5,56*,1,51,39,73*
COC(=O)c1cc2nc(-c3ccccc3)cc(C)n2n1,10,-7,0,0,-4,·,·
O=C(Nc1ccc(CN2CCCCC2)cc1)Nc1ccc(Br)cc1Cl,-27,·,74*,-1,7,42*,39*
CCOC(=O)c1c(NC(=O)c2ccccc2)sc2c1CCc1ccccc1-2,-30,32,-5,0,6,·,·
CCOC(=O)/C=c1\s/c(=C\c2ccc(-c3ccccc3)cc2)c(=O)n1CC(=O)NCc1ccc2c(c1)OCO2,13,8,84*,1,5,9,·
Cc1cccc(/C=C/C(=O)c2cc(Br)ccc(=O)c2O)c1,53,103*,54*,0,38,36,73*
Cc1cc(/C=N/Nc2ncnc(N)c2[N+](=O)[O-])c(C)n1-c1ccccc1,95*,3,65*,-13,16,70*,54*

# Bioassay records as filed in PubChem BioAssay.
